Legend:
Test in all cases: growth AUC relative to DMSO control (median of replicates) (fraction); higher = more growth (less inhibition), active = hit call of the paper
Details in all cases: 20 µM; 24 h;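 active = AUC reduced over 20% with Padj below 0.05 in at least 2 of 3 replicates; inactive = otherwise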
[1] = test system: Akkermansia muciniphila
Summary of the method: (§1)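 Gut bacterial monocultures were grown anaerobically at 37 °C in mGAM from a starting OD600 of 0.05 with 20 µM compound (1% DMSO), in round-bottom 96-well plates under pierced gas-permeable seals, and OD600 was read hourly for 24 h. With the minimum OD set to 0, area under the growth curve was normalised to the plate median of solvent-only wells, or to row and column medians on the industrial chemical plate. Each value is the median of three biological replicates grown on separate days.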

[2] = test system: Bacteroides caccae
Summary of the method: as §1

[3] = test system: Bacteroides clarus
Summary of the method: as §1

[4] = test system: Bacteroides dorei
Summary of the method: as §1

[5] = test system: Bacteroides stercoris
Summary of the method: as §1

[6] = test system: Bacteroides thetaiotaomicron
Summary of the method: as §1

[7] = test system: Bacteroides uniformis
Summary of the method: as §1

[8] = test system: Bifidobacterium longum subsp. longum
Summary of the method: as §1

[9] = test system: Clostridium difficile
Summary of the method: as §1

[10] = test system: Collinsella aerofaciens
Summary of the method: as §1

[11] = test system: Coprococcus comes
Summary of the method: as §1

[12] = test system: Escherichia coli ED1a
Summary of the method: as §1

[13] = test system: Escherichia coli IAI1
Summary of the method: as §1

[14] = test system: Eubacterium rectale
Summary of the method: as §1

[15] = test system: Fusobacterium nucleatum subsp. animalis
Summary of the method: as §1

[16] = test system: Lactobacillus gasseri
Summary of the method: as §1

[17] = test system: Lactobacillus paracasei
Summary of the method: as §1

[18] = test system: Odoribacter splanchnicus
Summary of the method: as §1

[19] = test system: Parabacteroides distasonis
Summary of the method: as §1

[20] = test system: Parabacteroides merdae
Summary of the method: as §1

Measured: growth AUC

CCOC(=O)c1cnn(C)c1S(=O)(=O)NC(=O)Nc1nc(OC)cc(OC)n1
inactive: [1] 1.08 | [2] 0.999 | [3] 1.02 | [4] 1 | [5] 1.15 | [6] 0.966 | [7] 1.03 | [8] 1.06 | [9] 0.982 | [10] 1 | [11] 0.991 | [12] 1.02 | [13] 1.01 | [14] 1.08 | [15] 1.09 | [16] 1.1 | [17] 1.02 | [18] 0.759 | [19] 1.03 | [20] 1.02

NC(=S)Nc1cccc2ccccc12
inactive: [1] 0.997 | [2] 0.892 | [3] 0.991 | [4] 0.835 | [5] 0.978 | [6] 0.945 | [7] 0.951 | [8] 1.06 | [9] 0.896 | [10] 0.909 | [11] 0.974 | [12] 0.96 | [13] 0.959 | [14] 1.03 | [15] 0.924 | [16] 0.888 | [17] 0.946 | [18] 0.983 | [19] 1.05 | [20] 0.915

O=C(NC(=O)c1c(F)cccc1F)Nc1cc(C(F)(F)F)cc(C(F)(F)F)c1Cl
inactive: [1] 0.695 | [2] 0.852 | [3] 0.867 | [4] 0.982 | [5] 0.849 | [6] 0.96 | [7] 0.96 | [8] 0.819 | [9] 1.02 | [10] 1.02 | [11] 0.932 | [12] 0.949 | [13] 0.971 | [14] 0.941 | [15] 0.989 | [16] 1.33 | [17] 0.861 | [18] 0.936 | [19] 0.948 | [20] 0.951

CNc1nc(NC(C)C)nc(SC)n1
inactive: [1] 0.806 | [2] 1.04 | [3] 0.972 | [4] 0.989 | [5] 0.913 | [6] 1.01 | [7] 0.957 | [8] 0.862 | [9] 1.01 | [10] 0.986 | [11] 0.962 | [12] 1 | [13] 0.988 | [14] 0.879 | [15] 0.922 | [16] 1.18 | [17] 1.05 | [18] 0.984 | [19] 0.985 | [20] 0.993

O.O=C(Nc1ccc(Cl)c(Cl)c1)Nc1cc(Cl)ccc1Oc1ccc(Cl)cc1S(=O)(=O)[O-].[Na+]
active: [3] 0.22 | [5] 0.0107 | [6] 0.329 | [7] 0.00911 | [10] 0.619 | [16] 0.0949 | [18] 0.0102 | [19] 0.494
inactive: [1] 1.16 | [2] 0.906 | [4] 0.908 | [8] 0.912 | [9] 0.829 | [11] 0.823 | [12] 1.06 | [13] 1.03 | [14] 0.886 | [15] 0.691 | [17] 0.906 | [20] 0.861

Oc1ccccc1
inactive: [1] 1.08 | [2] 0.963 | [3] 0.991 | [4] 1.03 | [5] 0.992 | [6] 0.997 | [7] 1.03 | [8] 0.998 | [9] 1.02 | [10] 1 | [11] 1.03 | [12] 1 | [13] 0.983 | [14] 0.983 | [15] 1.04 | [16] 1.08 | [17] 1.04 | [18] 0.984 | [19] 1.04 | [20] 1.01

CC(C)(C)C(=O)C(Oc1ccc(Cl)cc1)n1ccnc1 (stereo not given)
inactive: [1] 1.07 | [2] 0.971 | [3] 0.987 | [4] 0.98 | [5] 1.04 | [6] 0.944 | [7] 0.984 | [8] 1.01 | [9] 0.962 | [10] 0.94 | [12] 1.03 | [13] 0.994 | [15] 1.02 | [16] 0.918 | [17] 0.971 | [18] 0.994 | [19] 0.938 | [20] 0.96
active: [11] 0.629 | [14] 0.414

O=C1NCCN1
inactive: [1] 1.15 | [2] 1.02 | [3] 1.02 | [4] 1.06 | [5] 1.18 | [6] 1.02 | [7] 0.978 | [8] 1.04 | [9] 0.993 | [10] 1.02 | [11] 1.04 | [12] 1.05 | [13] 1.06 | [14] 1.01 | [15] 1.03 | [16] 0.984 | [17] 0.904 | [18] 1.04 | [19] 1.02 | [20] 1.04
